Test results taken from PubChem BioAssay.

biological target: Torsin-1A (Homo sapiens) (UniProt O14656); experiment: TOR1A wild-type binding on microarray – cell lysate, small-molecule microarray, lysate, 635/667 nm, primary screen (AID 1149); conditions: COS7 hTOR1A-WT lysate, 635 nm fluorescence, higher = more signal
Sequence (O14656 whole entry, looked up): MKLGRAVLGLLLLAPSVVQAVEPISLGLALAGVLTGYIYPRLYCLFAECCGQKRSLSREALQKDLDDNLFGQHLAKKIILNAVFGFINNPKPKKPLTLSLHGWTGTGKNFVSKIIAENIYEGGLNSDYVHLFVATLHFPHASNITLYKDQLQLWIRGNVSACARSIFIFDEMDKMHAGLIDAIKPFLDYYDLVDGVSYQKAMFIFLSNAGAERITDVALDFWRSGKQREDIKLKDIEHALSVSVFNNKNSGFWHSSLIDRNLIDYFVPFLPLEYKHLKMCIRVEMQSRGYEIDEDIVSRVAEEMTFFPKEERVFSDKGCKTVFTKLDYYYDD

SMILES	composite z-score
COCCOC(=O)N1C(=O)[C@@]2(c3ccccc31)[C@H](C(=O)N1CCc3cc(OC)c(OC)cc3C1)[C@H]1C(=O)O[C@H](c3ccccc3)[C@H](c3ccccc3)N1[C@@H]2c1ccc(OCCO)cc1	0.0657
COC(=O)C(CC#Cc1ccc2c(c1)[C@]1(C(=O)N2)[C@H](C(=O)Nc2nc3ccccc3s2)[C@H]2C(=O)O[C@H](c3ccccc3)[C@H](c3ccccc3)N2[C@@H]1c1ccccc1OCCO)C(=O)OC	0.25
CN1C(=O)C2C=CC(C(O)c3ccccc3)N(N(c3ccccc3)c3ccccc3)C2C1=O (stereo not given)	-0.351
COC(=O)[C@@]1(CCS(=O)(=O)c2ccccc2)N=C(c2ccc(OCCCO)cc2)O[C@H]1c1ccccc1CN=[N+]=[N-]	0.252
COC(=O)[C@H](Cc1ccccc1)N1CC2=C[C@@H](C3CC3)n3c(=O)n(C)c(=O)n3[C@H]2[C@@H]1[C@@H](O)Cc1ccccc1	0.413
